# Measurements reported in publication PMC12214610.
# How the values were obtained:
# 14-3-3 protein eta = 14-3-3 protein eta (UniProt Q04917)
# Actin, cytoplasmic 2 = Actin, cytoplasmic 2 (UniProt P63261)
# [1] = target: Rab11 family-interacting protein 1 (UniProt Q6WKZ4)
# Annexin A4 = Annexin A4 (UniProt P09525)
# [2] = target: Aspartate--tRNA ligase, cytoplasmic (UniProt P14868)
# [3] = target: Autonomous glycyl radical cofactor (UniProt P68066)
# Calreticulin = Calreticulin (UniProt P27797)
# Chain of Calreticulin (P27797 whole entry): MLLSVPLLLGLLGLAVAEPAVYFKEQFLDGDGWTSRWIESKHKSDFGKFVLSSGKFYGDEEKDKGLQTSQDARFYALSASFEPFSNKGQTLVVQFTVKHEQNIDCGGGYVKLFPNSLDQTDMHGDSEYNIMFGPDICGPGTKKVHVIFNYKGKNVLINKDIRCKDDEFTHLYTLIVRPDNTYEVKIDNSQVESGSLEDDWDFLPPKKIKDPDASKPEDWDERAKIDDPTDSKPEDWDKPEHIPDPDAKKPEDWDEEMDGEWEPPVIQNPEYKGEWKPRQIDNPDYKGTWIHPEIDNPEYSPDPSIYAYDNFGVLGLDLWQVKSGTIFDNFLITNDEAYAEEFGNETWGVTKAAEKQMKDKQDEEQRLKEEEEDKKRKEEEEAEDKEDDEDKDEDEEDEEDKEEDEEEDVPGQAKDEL
# [4] = target: Casein kinase II subunit alpha (UniProt P68400)
# Chain of Casein kinase II subunit alpha (P68400 whole entry): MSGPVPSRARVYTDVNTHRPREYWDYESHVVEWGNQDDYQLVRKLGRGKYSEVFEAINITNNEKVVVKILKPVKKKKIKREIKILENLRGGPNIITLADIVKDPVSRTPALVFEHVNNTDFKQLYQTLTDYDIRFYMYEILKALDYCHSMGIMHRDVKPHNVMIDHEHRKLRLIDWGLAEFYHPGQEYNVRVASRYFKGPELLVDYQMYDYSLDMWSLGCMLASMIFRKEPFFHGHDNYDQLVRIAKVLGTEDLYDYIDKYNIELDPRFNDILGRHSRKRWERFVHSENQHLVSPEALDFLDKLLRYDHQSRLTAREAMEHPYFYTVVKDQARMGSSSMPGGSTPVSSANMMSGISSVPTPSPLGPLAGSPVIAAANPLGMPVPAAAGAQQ
# Chaperone protein DnaK = Chaperone protein DnaK (UniProt P0A6Y8)
# [5] = target: Charged multivesicular body protein 2b (UniProt Q9UQN3)
# Chain of Charged multivesicular body protein 2b (Q9UQN3 whole entry): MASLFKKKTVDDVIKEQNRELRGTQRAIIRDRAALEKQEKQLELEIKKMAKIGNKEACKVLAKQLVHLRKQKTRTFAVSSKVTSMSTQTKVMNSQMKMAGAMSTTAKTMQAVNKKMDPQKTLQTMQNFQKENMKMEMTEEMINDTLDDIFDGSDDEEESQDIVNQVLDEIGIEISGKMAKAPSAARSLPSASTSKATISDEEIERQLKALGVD
# [6] = target: DNA-binding protein HU-beta (UniProt P0ACF4)
# [7] = target: Dihydrolipoyl dehydrogenase (UniProt P0A9P0)
# [8] = target: Pyruvate dehydrogenase E1 component (UniProt P0AFG8)
# Chain of Pyruvate dehydrogenase E1 component (P0AFG8 whole entry): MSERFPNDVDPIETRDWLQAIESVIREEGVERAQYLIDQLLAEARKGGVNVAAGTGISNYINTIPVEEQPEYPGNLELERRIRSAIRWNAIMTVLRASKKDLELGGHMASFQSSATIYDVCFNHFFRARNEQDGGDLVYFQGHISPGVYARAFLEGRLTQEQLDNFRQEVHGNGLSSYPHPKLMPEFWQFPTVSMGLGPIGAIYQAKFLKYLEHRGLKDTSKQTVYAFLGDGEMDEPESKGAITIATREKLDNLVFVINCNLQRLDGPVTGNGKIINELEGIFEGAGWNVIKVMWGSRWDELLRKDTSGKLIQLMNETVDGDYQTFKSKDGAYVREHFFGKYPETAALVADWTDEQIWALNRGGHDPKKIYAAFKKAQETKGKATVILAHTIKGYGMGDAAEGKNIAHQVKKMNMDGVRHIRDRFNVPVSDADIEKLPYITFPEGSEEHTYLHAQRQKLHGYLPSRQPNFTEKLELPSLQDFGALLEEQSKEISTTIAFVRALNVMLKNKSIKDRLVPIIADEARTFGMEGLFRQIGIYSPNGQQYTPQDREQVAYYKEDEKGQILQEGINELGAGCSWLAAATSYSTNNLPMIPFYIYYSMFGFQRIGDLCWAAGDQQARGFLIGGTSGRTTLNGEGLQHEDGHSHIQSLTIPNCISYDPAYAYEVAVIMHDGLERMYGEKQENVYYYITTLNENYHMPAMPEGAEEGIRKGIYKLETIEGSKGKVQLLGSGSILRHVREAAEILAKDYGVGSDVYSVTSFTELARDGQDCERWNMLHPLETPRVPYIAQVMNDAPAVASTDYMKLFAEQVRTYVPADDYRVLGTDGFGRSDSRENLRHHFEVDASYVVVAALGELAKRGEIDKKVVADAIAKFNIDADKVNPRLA
# [9] = target: Dihydrolipoyllysine-residue succinyltransferase component of 2-oxoglutarate dehydrogenase complex (UniProt P0AFG6)
# Chain of Dihydrolipoyllysine-residue succinyltransferase component of 2-oxoglutarate dehydrogenase complex (P0AFG6 whole entry, one chain of several): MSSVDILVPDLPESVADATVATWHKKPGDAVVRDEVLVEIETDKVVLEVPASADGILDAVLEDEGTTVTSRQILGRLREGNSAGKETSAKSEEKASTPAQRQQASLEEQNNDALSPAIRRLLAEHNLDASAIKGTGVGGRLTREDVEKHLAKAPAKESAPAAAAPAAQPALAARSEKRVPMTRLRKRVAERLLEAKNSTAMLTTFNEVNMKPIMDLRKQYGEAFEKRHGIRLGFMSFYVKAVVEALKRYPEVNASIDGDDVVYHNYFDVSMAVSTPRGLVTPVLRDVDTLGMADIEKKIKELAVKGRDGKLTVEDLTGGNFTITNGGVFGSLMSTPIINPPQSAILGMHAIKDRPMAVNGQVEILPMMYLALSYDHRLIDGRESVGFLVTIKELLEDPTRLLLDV
# [10] = target: Endoplasmic reticulum chaperone BiP (UniProt P11021)
# [11] = target: Peptidyl-prolyl cis-trans isomerase B (UniProt P23284)
# Chain of Peptidyl-prolyl cis-trans isomerase B (P23284 whole entry): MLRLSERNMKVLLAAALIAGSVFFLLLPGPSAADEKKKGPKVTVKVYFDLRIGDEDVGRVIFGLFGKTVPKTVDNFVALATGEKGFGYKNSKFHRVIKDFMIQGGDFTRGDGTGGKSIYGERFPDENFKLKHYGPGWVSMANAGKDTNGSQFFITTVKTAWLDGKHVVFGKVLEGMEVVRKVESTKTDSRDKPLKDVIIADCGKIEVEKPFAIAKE
# [12] = target: Fatty acid oxidation complex subunit alpha (UniProt P21177)
# [13] = target: Glutamate synthase [NADPH] small chain (UniProt P09832)
# Chain of Glutamate synthase [NADPH] small chain (P09832 whole entry): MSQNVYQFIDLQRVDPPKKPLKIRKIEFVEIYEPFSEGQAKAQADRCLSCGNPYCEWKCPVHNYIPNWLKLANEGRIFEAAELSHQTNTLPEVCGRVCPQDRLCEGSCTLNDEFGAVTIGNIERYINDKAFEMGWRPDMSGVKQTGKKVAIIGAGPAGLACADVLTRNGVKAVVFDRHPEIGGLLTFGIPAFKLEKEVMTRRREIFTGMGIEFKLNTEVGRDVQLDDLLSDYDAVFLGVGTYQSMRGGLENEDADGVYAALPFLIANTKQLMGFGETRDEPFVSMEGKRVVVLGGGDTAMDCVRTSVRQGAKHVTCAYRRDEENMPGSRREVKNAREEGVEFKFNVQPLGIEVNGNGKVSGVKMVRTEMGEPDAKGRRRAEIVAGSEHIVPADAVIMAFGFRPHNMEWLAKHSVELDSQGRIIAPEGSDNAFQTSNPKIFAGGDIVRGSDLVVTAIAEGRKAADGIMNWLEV
# [14] = target: Glycine--tRNA ligase beta subunit (UniProt P00961)
# [15] = target: Integration host factor subunit beta (UniProt P0A6Y1)
# Chain of Integration host factor subunit beta (P0A6Y1 whole entry): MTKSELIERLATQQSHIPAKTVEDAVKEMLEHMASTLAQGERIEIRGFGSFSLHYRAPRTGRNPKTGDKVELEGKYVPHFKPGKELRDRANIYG
# Myosin-9 = Myosin-9 (UniProt P35579)
# [16] = target: Phenylalanine--tRNA ligase alpha subunit (UniProt P08312)
# [17] = target: Succinate--CoA ligase [ADP-forming] subunit alpha (UniProt P0AGE9)
# Chain of Succinate--CoA ligase [ADP-forming] subunit alpha (P0AGE9 whole entry): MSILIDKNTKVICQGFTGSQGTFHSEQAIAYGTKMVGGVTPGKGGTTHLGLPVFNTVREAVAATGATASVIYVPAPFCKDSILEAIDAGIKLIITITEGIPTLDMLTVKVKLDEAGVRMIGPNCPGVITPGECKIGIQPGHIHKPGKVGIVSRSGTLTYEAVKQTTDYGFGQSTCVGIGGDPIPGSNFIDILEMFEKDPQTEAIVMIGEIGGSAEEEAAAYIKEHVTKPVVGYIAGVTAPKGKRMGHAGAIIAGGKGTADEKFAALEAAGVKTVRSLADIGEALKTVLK
# Transketolase 2 = Transketolase 2 (UniProt P33570)
# [18] = target: Uncharacterized protein YqjD (UniProt P64581)
# Chain of Uncharacterized protein YqjD (P64581 whole entry): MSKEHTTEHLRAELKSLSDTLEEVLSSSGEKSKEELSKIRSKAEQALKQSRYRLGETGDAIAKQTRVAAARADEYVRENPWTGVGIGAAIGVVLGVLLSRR
# [19] = target: Unconventional myosin-XVIIIa (UniProt Q92614)
# Chain of Protein disulfide-isomerase, P07237 (P07237 whole entry): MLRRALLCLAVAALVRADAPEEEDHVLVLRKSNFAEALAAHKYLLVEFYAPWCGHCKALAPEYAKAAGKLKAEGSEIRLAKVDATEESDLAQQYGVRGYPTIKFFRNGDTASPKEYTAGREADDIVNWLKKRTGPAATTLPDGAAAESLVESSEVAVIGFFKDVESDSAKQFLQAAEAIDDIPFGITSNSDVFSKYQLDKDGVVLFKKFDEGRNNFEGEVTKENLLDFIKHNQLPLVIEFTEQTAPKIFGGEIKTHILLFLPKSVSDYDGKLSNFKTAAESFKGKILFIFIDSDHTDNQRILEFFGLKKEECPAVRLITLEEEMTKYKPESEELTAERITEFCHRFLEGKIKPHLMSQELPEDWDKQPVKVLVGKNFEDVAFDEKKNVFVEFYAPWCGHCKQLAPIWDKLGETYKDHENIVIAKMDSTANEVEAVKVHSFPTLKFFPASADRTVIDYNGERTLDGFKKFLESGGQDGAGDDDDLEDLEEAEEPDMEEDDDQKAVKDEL
# Chain of Peptidyl-prolyl cis-trans isomerase B, P23284 (P23284 whole entry): as the sequence (P23284 whole entry) above
# Chain of Casein kinase II subunit beta, P67870 (P67870 whole entry): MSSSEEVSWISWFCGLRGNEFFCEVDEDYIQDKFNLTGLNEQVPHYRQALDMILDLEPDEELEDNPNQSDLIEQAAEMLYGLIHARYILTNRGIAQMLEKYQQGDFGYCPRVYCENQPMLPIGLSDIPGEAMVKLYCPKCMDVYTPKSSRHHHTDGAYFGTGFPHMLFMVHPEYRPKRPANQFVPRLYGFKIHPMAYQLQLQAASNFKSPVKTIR
# Chain of 14-3-3 protein eta (Q04917 whole entry): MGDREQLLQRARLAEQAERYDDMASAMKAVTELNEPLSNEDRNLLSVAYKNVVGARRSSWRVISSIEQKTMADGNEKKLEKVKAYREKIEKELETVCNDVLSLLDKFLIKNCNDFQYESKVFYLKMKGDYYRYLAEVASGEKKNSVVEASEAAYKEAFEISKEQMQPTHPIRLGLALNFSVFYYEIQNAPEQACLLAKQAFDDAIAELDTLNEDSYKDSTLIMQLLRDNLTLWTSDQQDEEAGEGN
# Chain of Autonomous glycyl radical cofactor (P68066 whole entry): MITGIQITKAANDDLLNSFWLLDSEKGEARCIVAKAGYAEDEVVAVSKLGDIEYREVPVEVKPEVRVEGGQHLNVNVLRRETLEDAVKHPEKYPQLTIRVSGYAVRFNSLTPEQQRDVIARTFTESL
substance,measurement,setting,value
"14-3-3 protein epsilon, P62258",listed as a hit,14-3-3 protein eta,yes
"Heat shock protein HSP 90-beta, P08238",listed as a hit,"Actin, cytoplasmic 2",yes
"Ras-related protein Rab-11B, Q15907",listed as a hit,[1],yes
"Annexin A6, P08133",listed as a hit,Annexin A4,yes
"Eukaryotic translation elongation factor 1 epsilon-1, O43324",listed as a hit,[2],yes
"Formate acetyltransferase 1, P09373",listed as a hit,[3],yes
"Protein disulfide-isomerase A4, P13667",listed as a hit,Calreticulin,yes
"Peptidyl-prolyl cis-trans isomerase B, P23284",listed as a hit,Calreticulin,yes
"Casein kinase II subunit beta, P67870",listed as a hit,[4],yes
"Protein GrpE, P09372",listed as a hit,Chaperone protein DnaK,yes
"Charged multivesicular body protein 1b, Q7LBR1",listed as a hit,[5],yes
"DNA-binding protein HU-alpha, P0ACF0",listed as a hit,[6],yes
"Dihydrolipoyllysine-residue acetyltransferase component of pyruvate dehydrogenase complex, P06959",listed as a hit,[7],yes
same,listed as a hit,[8],yes
"Dihydrolipoyl dehydrogenase, P0A9P0",listed as a hit,[9],yes
same,listed as a hit,[8],yes
"2-oxoglutarate dehydrogenase E1 component, P0AFG3",listed as a hit,[9],yes
"Protein disulfide-isomerase, P07237",listed as a hit,[10],yes
same,listed as a hit,[11],yes
"3-ketoacyl-CoA thiolase FadA, P21151",listed as a hit,[12],yes
"Glutamate synthase [NADPH] large chain, P09831",listed as a hit,[13],yes
"Glycine--tRNA ligase alpha subunit, P00960",listed as a hit,[14],yes
"Integration host factor subunit alpha, P0A6X7",listed as a hit,[15],yes
"Myosin regulatory light polypeptide 9, P24844",listed as a hit,Myosin-9,yes
"Phenylalanine--tRNA ligase beta subunit, P07395",listed as a hit,[16],yes
"Succinate--CoA ligase [ADP-forming] subunit beta, P0A836",listed as a hit,[17],yes
"Transketolase 1, P27302",listed as a hit,Transketolase 2,yes
"Protein ElaB, P0AEH5",listed as a hit,[18],yes
"Myosin-9, P35579",listed as a hit,[19],yes
